# How the values were obtained:
# Settings in all cases: concentration: 1 μM, replicates: in singlicate; n = 1
# [1] = test system: SGK3
# [2] = test system: SGK
# [3] = test system: SIK2
# [4] = test system: SIK
# [5] = test system: SLK
# [6] = test system: T1, SNARK
# T1 construct: gene NUAK2
# [7] = test system: SNRK
# [8] = test system: SRC
# [9] = test system: SRMS
# [10] = test system: SRPK1
# 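Note: KINOMEscan kinase panel screen.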
Structure (SMILES),%Inh [1] [%],%Inh [2] [%],%Inh [3] [%],%Inh [4] [%],%Inh [5] [%],%Inh [6] [%],%Inh [7] [%],%Inh [8] [%],%Inh [9] [%],%Inh [10] [%]
COc1ccc(Nc2nccc(N3CCC(NC(=O)C(C)c4ccc(Cl)cc4)CC3)n2)cc1 (stereo not shown) [GSK1379812],0,0,0,54,28,0,0,10,0,10
COc1ccc(CSc2nnc(-c3ccc4c(c3)CCO4)o2)cc1,0,0,0,0,0,0,0,0,0,0
Cc1ccc(NC(=O)Nc2ccc(Cl)cc2)cc1-c1ccc(C(=O)Nc2ccncc2)cc1 [GSK1398472],13,0,11,20,12,0,0,8,0,0
CC(=O)c1c(C)c2cnc(Nc3ccn(C)n3)nc2n(C2CCCC2)c1=O,26,0,0,0,34,6,0,0,0,0
Cc1cnc(N)c(/C=C/c2cncc(C(=O)NCCc3ccc(Cl)cc3Cl)c2)c1.Cl [GSK190937],0,0,0,0,0,0,0,0,24,24
COc1cccc(CNC(=O)NC2CCN(c3ccnc(Nc4ccc(F)cc4)n3)C2)c1 (stereo not shown) [GSK1379723],0,0,14,0,15,0,0,0,0,33
Cc1ccc(NC(=O)Nc2ccc(Cl)c(C(F)(F)F)c2)cc1-c1ccc(C(=O)Nc2ccncc2)cc1 [GSK1398470],4,0,26,41,21,4,56,21,0,30
CC(C)c1cc(-c2ccc3c(N)n[nH]c3c2)nc(N)n1 [GSK2250882],4,0,0,0,14,0,0,0,8,60
O=c1cc(N2CCOCC2)nc2n(Cc3cccc(Cl)c3Cl)c3ccccc3n12 [GSK2299009],4,31,18,16,39,16,0,0,0,19
Cn1cncc1-c1cc2c(Nc3ccc(OCc4ccccc4)cc3)ncnc2cn1 [GW281179],0,4,0,0,19,0,0,0,0,18
COc1cccc(C2=C(Nc3cc(Cl)c(O)c(Cl)c3)C(=O)NC2=O)c1 [SB-390767],0,0,0,0,13,0,0,0,0,11
Fc1ccc(-c2nc3n(c2-c2ccncc2)CCS3)cc1 [GI98581],0,0,0,17,25,0,0,9,0,23
O=C1NC(=O)C(c2ccc(Cl)cc2)=C1Nc1ccc(O)cc1 [SB-340867],6,0,0,0,9,0,0,0,0,18
CC(=O)c1c(C)c2cnc(Nc3ccc(N4CCNCC4)cn3)nc2n(C2CCCC2)c1=O,5,0,10,0,0,0,8,0,0,32
CNc1cc(-c2ccc3c(N)n[nH]c3c2)nc(N)n1 [GSK2224810],7,0,13,0,0,2,0,0,0,46
CCCCc1nn2ncccc2c1-c1ccnc(NC2CC2)n1 [GW684374],2,0,0,0,0,9,0,0,0,12
CCc1ccc(-c2ccc3c(c2)-c2n[nH]cc2S(=O)(=O)N3C)cc1,0,0,13,29,0,0,1,0,1,0

Structure (SMILES),%Inh [1] [%],%Inh [2] [%],%Inh [3] [%],%Inh [4] [%],%Inh [5] [%],%Inh [6] [%],%Inh [7] [%],%Inh [8] [%],%Inh [9] [%],%Inh [10] [%]
COc1ccc(Nc2nccc(N3CCC(NC(=O)c4cc5ccccc5s4)C3)n2)cc1 (stereo not shown) [GSK1379738],7,0,0,0,4,6,0,0,0,17
COc1ccc2cc(-c3nc(-c4ccccc4C(C)C)[nH]c3-c3ccncc3)ccc2c1 [SB-660566],0,0,0,0,78,0,0,0,0,7
CC(=O)c1cccc(NC(=O)NC2CCN(c3ccnc(Nc4ccc(F)cc4)n3)C2)c1 (stereo not shown) [GSK1379710],5,18,9,0,2,19,7,0,8,21
Cc1nccc(-c2c(-c3ccc(F)cc3)ncn2CCCN2CCOCC2)n1.Cl [SB-282975],39,27,0,27,32,42,2,26,0,19
CN1c2ccc(-c3ccc(C(N)=O)cc3)cc2-c2[nH]ncc2S1(=O)=O,0,0,10,8,2,0,0,7,4,0
COc1cccc(NC(=O)Nc2ccc(C)c(-c3ccc(C(=O)Nc4ccncc4)cc3)c2)c1 [GSK1398474],11,0,0,10,7,13,3,31,0,31
CNc1nc(-c2ccc3c(N)n[nH]c3c2)cc(N2C[C@@H](C(=O)Nc3ccccc3)CC[C@H]2C)n1 [GSK2298859],1,0,0,4,19,8,0,2,0,33
Cc1cccc2c(-c3ccncn3)c(-c3ccc(F)cc3)nn12 [GW515532],2,12,39,0,13,0,0,0,0,33
c1ccc(-c2ccnc3[nH]ccc23)cc1 [SB-693578],10,18,25,0,6,48,0,0,0,0
COc1cc2ncnc(Nc3cccc(Br)c3)c2cc1OC.Cl [GI230329],0,22,0,0,65,3,23,20,21,34
COC(=O)C(NC(=O)NC1CCN(c2ccnc(Nc3ccc(F)cc3)n2)C1)c1ccccc1 (stereo not shown) [GSK1379712],2,2,3,0,4,5,0,0,0,0
Cl.Cl.Cl.N#Cc1ccc(CCNc2nccc(-c3cccc(CN4CCNCC4)c3)n2)cc1 [GSK2137462],10,0,2,0,6,12,0,15,2,21
Cc1ccc(NC(=O)c2ccc(Cl)cc2)cc1-c1ccc(C(=O)Nc2ccncc2)cc1 [GSK1398467],0,0,0,0,19,0,0,0,0,13
O=C(Nc1n[nH]c2cc(-c3ccsc3)ccc12)C1CC1 [SB-732932],26,6,0,4,0,29,15,0,13,45
Cn1cnc2c(N)ncnc21 [SKF-97623],0,0,27,0,0,0,0,0,0,0
Cc1ccccc1-c1cc(-c2c[nH]nc2-c2ccccn2)ccn1 [GW680061],0,0,0,0,0,1,0,0,0,0
CS(=O)(=O)CCNCc1nc(-c2ccc3ncnc(Nc4ccc(OCc5ccccc5)c(Cl)c4)c3c2)cs1.Cl [GW582764],0,11,0,6,14,0,0,0,0,10

# From article PMC5540273 (PLoS ONE, 2017)
